Among all 310,000 compounds or so, about 14,000 (4.5%) showed an effect of 50% or more. Effects have a minus sign here. What follows is part of a selection rich in strong results, with near analogues and random picks from the rest.
molecular target: human ether-à-go-go-related gene (hERG) potassium channel (human, UniProt Q12809); test: primary screen, population patch clamp on CHO cells stably expressing hERG; higher = less effect of the substance
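Note: peak tail current of the secondary pulse compared with the same well before compound.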

human ether-à-go-go-related gene (hERG) potassium channel, sequence (Q12809 whole entry, looked up): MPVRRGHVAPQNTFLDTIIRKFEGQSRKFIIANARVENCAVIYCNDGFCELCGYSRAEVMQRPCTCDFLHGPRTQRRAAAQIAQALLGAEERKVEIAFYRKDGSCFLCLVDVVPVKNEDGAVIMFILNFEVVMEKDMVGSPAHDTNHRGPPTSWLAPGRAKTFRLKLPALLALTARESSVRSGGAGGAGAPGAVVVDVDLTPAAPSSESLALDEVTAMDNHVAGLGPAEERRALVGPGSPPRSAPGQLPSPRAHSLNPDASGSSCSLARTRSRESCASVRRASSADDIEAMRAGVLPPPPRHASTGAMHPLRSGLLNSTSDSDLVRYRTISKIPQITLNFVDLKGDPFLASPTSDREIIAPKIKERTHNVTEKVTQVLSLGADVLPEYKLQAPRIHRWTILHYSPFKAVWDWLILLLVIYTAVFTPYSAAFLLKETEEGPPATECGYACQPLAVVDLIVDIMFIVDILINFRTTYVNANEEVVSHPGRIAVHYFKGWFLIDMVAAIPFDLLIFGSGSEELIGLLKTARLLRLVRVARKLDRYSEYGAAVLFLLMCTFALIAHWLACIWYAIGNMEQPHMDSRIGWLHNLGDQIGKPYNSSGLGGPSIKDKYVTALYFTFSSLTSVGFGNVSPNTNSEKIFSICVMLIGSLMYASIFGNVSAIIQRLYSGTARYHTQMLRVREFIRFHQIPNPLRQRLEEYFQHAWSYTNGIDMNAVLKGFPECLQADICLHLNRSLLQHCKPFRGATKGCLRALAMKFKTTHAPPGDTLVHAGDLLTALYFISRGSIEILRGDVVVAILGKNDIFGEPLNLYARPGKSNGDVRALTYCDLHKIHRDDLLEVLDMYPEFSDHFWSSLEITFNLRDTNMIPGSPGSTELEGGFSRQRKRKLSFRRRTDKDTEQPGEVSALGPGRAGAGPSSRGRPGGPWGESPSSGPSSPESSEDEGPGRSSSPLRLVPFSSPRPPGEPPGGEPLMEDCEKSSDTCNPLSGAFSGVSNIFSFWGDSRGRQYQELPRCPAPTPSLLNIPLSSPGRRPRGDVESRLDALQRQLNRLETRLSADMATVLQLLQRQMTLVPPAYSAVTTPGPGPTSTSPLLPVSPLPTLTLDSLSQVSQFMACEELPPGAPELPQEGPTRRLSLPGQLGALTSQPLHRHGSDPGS

Structure (SMILES) | hERG current change (%, negative = inhibition) at 10uM [%]
O=C(COc1cccc(-n2cnnn2)c1)Nc1ccccc1 | -26.4
CCn1c(C)[n+](CCOC(C)=O)c2cc(Cl)c(Cl)cc21.[I-] | -8.87
COC(=O)C1CCN(Cc2ccc(OCCCN3CCN(c4ccc([N+](=O)[O-])cc4)CC3)cc2)CC1 | -73.7
CCOc1ccc(N2C(=O)CC(NCCNc3ccc(C(=O)c4cccs4)cc3)C2=O)cc1 (stereo not drawn) | -71.5
NC(=O)c1ccc(Cn2c(C(=O)c3ccc(Cl)cc3)c3ccccc3[n+]2[O-])cc1 | -9.74
C/C(=N\NC(=O)c1ccc(Br)cc1)c1cccnc1 | 5.22
Cc1cccc(NC(=S)NC2CCCC2)c1 | 0.919
CC(=O)N1c2ccc(S(=O)(=O)NCCC(=O)Nc3ccc(OC(F)(F)F)cc3)cc2CC1C (stereo not drawn) | -13.6
O=C(CSc1ccc(Br)cc1)NC1CCS(=O)(=O)C1 (stereo not drawn) | 5.33
CC(=O)NC12CC3CC(C1)CC(C(=O)Nc1nc4ccc(F)cc4s1)(C3)C2 | -56.9
COc1ccc(CN(C)CCc2ccccn2)c(OC)c1OC.O=C(O)C(=O)O | -38.9
COc1cc2ccccc2cc1C(=O)Nc1cccnc1 | -9.84
CN1/C(=C\C(=O)CSc2nnc(NCc3ccccc3)s2)C(C)(C)c2ccccc21 | -13.1
CC(OC(=O)CCC(=O)c1ccccc1)C(=O)Nc1ccc(F)cc1 (stereo not drawn) | -284
CCOCCn1c(COc2ccc(C)cc2)nc2ccccc21 | -52.6
Cc1ccccc1NC(=O)NCc1ccc2c(c1)OCO2 | 11.6
CC(C)(C)S(=O)(=O)c1ccc(S(=O)(=O)C(C)(C)C)s1 | 22.8
COc1ccccc1CN1CCN(Cc2nc(-c3cccs3)no2)CC1 | -42.8
C=CCn1c(O)c(N=NC(=O)CNC(=O)c2ccco2)c2ccccc21 | -4.55
Cc1ccc2c(c1)cc(CN(Cc1cccnc1)C(=O)NCc1ccccc1)c1nnnn12 | -75.2
CCOC(=O)N1CCC(N2Cc3cccc(C(=O)Nc4ccc(CC)cc4)c3C2=O)CC1 | -42.6
COc1ccc(C(=O)NC(C)CCc2ccccc2)cc1 (stereo not drawn) | -2.64
CC(C)CC(=O)NC1(C(F)(F)F)C(=O)Nc2c1c(=O)n(C)c(=O)n2C (stereo not drawn) | 10.5
O=S(=O)(NCC1CCCO1)c1ccc(S(=O)(=O)N(Cc2ccc(F)cc2)C2CCCCC2)cc1 (stereo not drawn) | -2.39

Structure (SMILES) | hERG current change (%, negative = inhibition) at 10uM [%]
COc1cccc(-c2nnc(SCC(=O)NCc3ccc4c(c3)OCO4)n2Cc2ccco2)c1 | -49.7
CC1Cc2ccccc2N1C(=O)c1cc2sccc2n1Cc1ccccc1 (stereo not drawn) | 7.64
CN(C)S(=O)(=O)c1ccc(Cl)c(NC(=O)CSc2nc3ccccc3c(=O)n2CCCN2CCOCC2)c1 | -73.9
O=C(O)CCCCC1SCC2NC(=O)NC21 (stereo not drawn) | 3.46
Cn1nc(C(=O)OCC(=O)NCCc2ccccc2)c2ccccc2c1=O | 2.9
COc1cc(/C=N\NC(=O)c2ccc(Cn3nc([N+](=O)[O-])c(Cl)c3C)o2)ccc1O | -70.4
COc1ccc(C(=O)Nc2ccc(NC(C)=O)cc2)cc1S(=O)(=O)N(C)Cc1ccccc1 | 10.3
CC1CCCN(c2c3c(nc4ccccc24)CCCC3)C1 (stereo not drawn) | -65.2
Cc1nn2c(NCCN(C)C)c3c(nc2c1-c1ccccc1)CCCC3 | -41.4
NC(=O)C1CCN(c2ccc(C(F)(F)F)cc2[N+](=O)[O-])CC1 | -20.1
O=[N+]([O-])c1ccc(Cc2nnc(-c3ccc(F)cc3)o2)cc1 | -57.2
O=C(CN1CCN(S(=O)(=O)c2ccc(F)cc2)CC1)Nc1cccc(C(F)(F)F)c1 | -55.5
CCOC(=O)c1csc(NNC=O)n1 | 6.73
CC(=O)c1cc(Cc2csc(C(C)=O)c2)cs1 | 2.75
CCn1c(SCCC(=O)O)nnc1-c1cccnc1 | 4.65
CCOC(=O)C1CCCN(C(c2ccccn2)c2c(C)[nH]c3ccccc23)C1 (stereo not drawn) | -54.3
CCOC(=O)N1CCC(N(CCN(C)C)C(=S)Nc2ccccc2C)CC1 | 3.33
COc1ccc(C(=O)C2CCCN(Cc3cccn3-c3ccccn3)C2)c(C)c1 (stereo not drawn) | -78.9
Cc1ccc(S(=O)(=O)N2CCCCC2CCNC(=O)C(=O)NCC2CCCO2)cc1 (stereo not drawn) | -23.6
CCN(Cc1ccccc1)C(=O)COC(=O)CNC(=O)c1ccc(C)s1 | 1.42
COc1ccccc1/C=C1\SC(=S)N(CCC(=O)N2CCCCC2CCO)C1=O (stereo not drawn) | 16.7
Cc1c(NC(=O)COc2ccccc2Cl)c(=O)n(-c2ccccc2)n1C | -4.59
CCOC(=O)CN1C(=O)N[C@@H](c2cccs2)C(C(=O)OC)=C1C | -11
COC(=O)C1=COC(C)C2CN3CCc4c([nH]c5ccccc45)C3CC12 (stereo not drawn) | -34.3

Structure (SMILES) | hERG current change (%, negative = inhibition) at 10uM [%]
O=C(CCNS(=O)(=O)c1ccccc1)Nc1ccc(Cl)cc1C(=O)c1ccccc1 | -32.9
Clc1ccc(-c2ccc(/C=N/Nc3nncc(-c4ccccc4)n3)o2)cc1 | 20.8
COc1ccc(C=NCCC2(O)CC(C)N(C)CC2C)cc1 (stereo not drawn) | 8.31
O=C(/C=C/c1cccc([N+](=O)[O-])c1)NC1CC2CCC1C2 (stereo not drawn) | -24.7
O=C(N/C(=C\c1ccco1)C(=O)N1CCCC(CO)C1)c1ccccc1 (stereo not drawn) | 15.6
O=C(NCc1nc2ccccc2[nH]1)c1cccc(S(=O)(=O)N2CCCCC2)c1 | 13.9
Cl.OC(COc1ccccc1)CN1CCN(CC(O)COc2ccccc2)CC1 (stereo not drawn) | -61.7
CCOc1ccc(CN2CCN(Cc3cccn3-c3nccs3)CC2CCO)cc1 (stereo not drawn) | -76.1
Cc1cccc(NC(=S)Nc2c(C)n(C)n(-c3ccccc3)c2=O)c1C | -2.23
CCOc1nc(-c2ccccc2O)nc2ccccc12 | 2.42
COc1ccc(CCNC(=O)C2CCCN(c3ncnc4c3nc3n4CCCCC3)C2)c(OC)c1 (stereo not drawn) | -42.8
COc1cc2c(=O)n(CC3CCCO3)c(=O)n(CC(=O)Nc3ccccc3)c2cc1OC (stereo not drawn) | -2.85
CN(Cc1cnccn1)C(=O)C1CCC(=O)N(CCc2ccccc2)C1 (stereo not drawn) | 19.7
O=C(CN1C(=O)/C(=C2\SC(=S)N(CCS(=O)(=O)O)C2=O)c2ccccc21)Nc1cccc(Br)c1 | -73.1
COc1ccc(-c2cc3ccccc3[nH]2)cc1 | 7.8
CC1(C)CC(CCN)(Cc2ccccc2Cl)CCO1 (stereo not drawn) | -1.1
COc1ccc(CCn2c(=N)c(S(=O)(=O)c3ccc(Cl)cc3)cc3c(=O)n4ccccc4nc32)cc1 | 20.5
C/C(CC(=O)NC(C)C)=N\NC(=O)C(c1ccccc1)c1ccccc1 | 9.95
O=C(NC1CCCC1)c1ccc(CS(=O)(=O)Cc2ccccc2F)o1 | -7.89
COc1ccc(OC)c(S(=O)(=O)N2CCC(c3nc4ccccc4[nH]3)CC2)c1 | -55.7
CN(C)S(=O)(=O)c1ccc(N/C=C(\[N+](=O)[O-])S(=O)(=O)c2ccccc2)cc1 | 15.2
Cn1cc(S(=O)(=O)N2CCCC2)cc1C(=O)NCc1ccc(Cl)cc1 | 2.02
CCN(CCn1cccn1)C(=O)CCc1nnc(CCc2ccccc2OC)o1 | 5.73
O=C(CSc1nnc(-c2ccco2)n1Cc1ccco1)NCc1cccs1 | -33.1

Structure (SMILES) | hERG current change (%, negative = inhibition) at 10uM [%]
Cc1oc(-c2ccc(Cl)cc2)nc1CN1CCC(C(=O)NCc2ccco2)CC1 | -71.2
CC(C)Cn1c(=O)c2c(nc3n2CCCN3Cc2ccccc2)n(C)c1=O | -50
O=C(O)c1cc(NC(=O)c2cccc(F)c2)cc(NC(=O)c2cccc(F)c2)c1 | 15.4
CCc1nnc(NC(=O)CSc2nnc(C(C)NC(=O)c3ccccc3F)n2C)s1 (stereo not drawn) | 9.22
O=C(CSc1nc2ccccc2nc1N1CCOCC1)N1CCN(c2ccccc2)CC1 | -39.2
CN(CC(=O)NCc1ccccc1)Cc1cccc(F)c1.O=C(O)C(=O)O | 9.59
Cc1cccc[n+]1CC(=O)c1ccc(NC(=O)c2ccccc2)cc1.[Br-] | 28.6
O=C(CN1C(=O)NC2(CCCCCCC2)C1=O)NCc1cccs1 | 7.8
Cc1c(Cl)cccc1-c1ccc(C(=O)N2CCN(c3ccc([N+](=O)[O-])cc3)CC2)o1 | -14
O=C(CNc1cccc(C(F)(F)F)c1)Nc1cccc(S(=O)(=O)N2CCCC2)c1 | -6.44
COC(=O)[C@@]1(Cc2ccc(F)cc2)[C@H]2c3cc(C(=O)N4CCCC4)n(CCc4c[nH]c5ccc(OC)cc45)c3C[C@H]2CN1C(=O)c1ccccc1 | 3.92
COc1ccccc1CN(CC(=O)NCc1ccc(F)cc1)C(=O)c1csnn1 | -35.3
Cc1ccc(Sc2ccc(CN3CCCCC3)cc2[N+](=O)[O-])cc1 | -27.4
COc1cccc(NC(=O)CN(C)C(=O)c2cc(S(=O)(=O)N3CCCCC3)ccc2Cl)c1 | -34.7
CN(C)CCNc1ncnc2c1sc1nc(N3CCCC3)c3c(c12)CC(C)(C)OC3 | -20.4
CCc1ccc(-c2nc(CS(=O)CC(=O)NCc3ccco3)c(C)o2)cc1 (stereo not drawn) | 1.94
Cc1sc2ncnc(SCC(=O)N3CCN(C(=O)c4ccco4)CC3)c2c1C | -70.1
c1cncc(-c2ccnc3ncnn23)c1 | -4.79
COc1ccc(N(CC(=O)N2CCc3ccccc32)S(=O)(=O)c2c(C)n[nH]c2C)cc1 | -18.6
CCOC(=O)c1c(NC(=O)COC(=O)CCOc2ccccc2C)sc(C(=O)NC)c1C | 20.1
O=C(NCc1nnc(SC/C=C/c2ccccc2)o1)c1ccco1 | -5.97
CSc1cccc(NC(=S)N(CCCN2CCC(C)CC2)Cc2cccs2)c1 | -72.9
Cc1ccc(C)c(NS(=O)(=O)c2ccc(OCC(=O)N3CCOCC3)cc2)c1 | -7.34
CCOC(=O)c1ccc(NC(=O)C2CCCN(S(=O)(=O)c3ccc(F)cc3)C2)cc1 (stereo not drawn) | -15.1

Reference: publication PMC4336329 (PLoS ONE, 2015)
